Compounds with a hit are over-represented: about 9.3% of the library has one in this group of screens.
HCMV antiviral: qHTS Assay for inhibitors of the human cytomegalovirus (HCMV); HFF cells, HCMV-luciferase reporter, 72 h; stronger effect = lower value; activity change, negative = inhibition, % at 57.5 µM; actives 4.5% (n = 410,000); AID 1259415, 2018; in the data active = activity change below about -60%; inconclusive = no clear call, values can overlap the other calls; inactive = above about -39%
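Screen run at 2 compound doses on HFFs infected with reporter HCMV, MOI 1 PFU/cell. Luciferase activity from cell lysates at 72 h post infection gave inhibition relative to buffer-only and Salinomycin wells.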
FMDV antiviral: High Throughput Screening for Foot and Mouth Disease Virus Antivirals | FMDV antiviral cell-based qHTS | actives 1.2% (n = 410,000) | Potency, µM (top dose mostly 57.9 µM), for the others: at the top dose activity change, negative = inhibition, hits mostly inhibitors; calls by dose curve; tested in HEK293T cells; note: read-out not given here; potency is the fitted concentration of half-maximal effect; nearly all actives have a fitted effect of over 45% in size
VACV mCherry inh: qHTS for Stage-Specific Inhibitors of Vaccinia Orthopoxvirus: mCherry Reporter Primary qHTS. Vaccinia virus mCherry reporter infection, fluorescence. Potency, µM (titrated, usually from 36.5 µM), for inactives: at the highest dose activity change, negative = inhibition, actives largely listed as inhibitors. actives 0.63% (n = 310,000); calls by dose curve; tested in A549 cells; note: potency is the fitted concentration of half-maximal effect; nearly all actives have a fitted effect of over 35% in size
Sm TGR inh: qHTS Assay for the Inhibitors of Schistosoma Mansoni Peroxiredoxins | actives 3% (n = 360,000) | Potency, µM (doses to about 114 µM), for inactives: top-dose activity change, negative = inhibition, hits mostly inhibitors | purified TGR, DTNB reduction, TNB absorbance 405 nm | AID 485364, 2010 | Schistosoma mansoni thioredoxin glutathione reductase (TGR), Q962Y6; note: potency is the fitted concentration of half-maximal effect; nearly all actives have a fitted effect of over 60% in size
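TGR 20 nM + NADPH 100 uM (dispensed conc.), cpd preinc 15 min RT; start with NADPH (500 uM addition) then DTNB (15 mM addition). Kinetic TNB absorbance, 405 nm filter. Four-parameter Hill fit across titration.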
Vaccinia Venus: qHTS for Stage-Specific Inhibitors of Vaccinia Orthopoxvirus: Venus Reporter Primary qHTS | actives 0.46% (n = 330,000) | AID 720580, 2013 | Potency, µM (titrated, usually from 36.5 µM), for the others: at the top dose activity change, negative = inhibition, actives largely listed as inhibitors | Vaccinia virus Venus reporter expression, fluorescence; calls by dose curve; tested in A549 cells; note: potency is the fitted concentration of half-maximal effect; nearly all actives have a fitted effect of over 30% in size
HCV inh: qHTS Assay for Inhibitors of Hepatitis C Virus (HCV). Potency, µM (top dose mostly 41.8 µM), for the others: at the top dose activity change, negative = inhibition, hits mostly inhibitors. Huh7.5.1 HCVcc-Cre infection, luciferase reporter, 44 h. AID 651820, 2012. actives 3.4% (n = 340,000); note: potency is the fitted concentration of half-maximal effect
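Infectious HCV cell culture screen: compound-treated cells (1,000/well, pre-plated 4 h) are infected with HCVcc-Cre at roughly 0.5 moi and grown 44 h. Infection is quantified by luciferase signal after 15 min substrate incubation at room temperature.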
Starred values were filed as active, the others as inactive; i = inactive; ? = inconclusive; . = no result shown; ! = repeats disagree. Unless noted, calls come from the whole dose curve; as a rule, active = well fitted curve in the direction sought with a large enough effect; inconclusive = small, poorly fitted or top-dose-only effect, or another doubt; inactive = no such curve, though single readings can be large; an effect the other way counts as inactive or inconclusive. % is set by controls: 0 for no effect and ±100 for the full control effect.

SMILES	HCMV antiviral	FMDV antiviral	VACV mCherry inh	Sm TGR inh	Vaccinia Venus	HCV inh
CCCn1ncc([C@@H]2C[C@H]3CN(Cc4cccc(Cl)c4)C(=O)[C@]34CCCN24)c1C	-32.7	-3.9%	3.1%	-10.6%	1.3%	?
CCN(CC)c1ccc2cc(-c3nc4ccccc4[nH]3)c(=O)oc2c1	.	4.47µM*	2.4%	-1.4%	2.5%	?
CC(C)(C)c1ccc(CNc2cc(N3CCOCC3)ccc2[N+](=O)[O-])cc1	3.3	-14.0%	.	5.0%	-29.3%	10µM*
O=C(NCCCCc1ccccc1)NC[C@@H]1CC[C@@H](Cc2ccc(-c3ccccc3)cc2)O1	-17.1	?	?	.	?	?
CCN1CCOC(=O)C1CC(=O)Nc1ccccc1C(F)(F)F (stereo not given)	6.9	-15.2%	i	10µM*	0.4%	.
CC1CN(C(NC(=O)c2ccccc2)C(Cl)(Cl)Cl)CC(C)O1 (stereo not given)	6.6	-13.5%	i	20µM*	-4.0%	14.7%
C=CCn1c(SCC(=O)NCc2ccco2)nnc1-c1ccc2ccccc2n1	-11.3	?	-21.6%	15.8µM*	-17.7%	?
CCC(O)(CCN1CCCCC1)c1ccccc1 (stereo not given)	4.9	-1.6%	-9.8%	13.5%	-3.1%	-3.4%
O=C(c1ccc(COc2ccc(Cl)cc2)o1)N1CCN(Cc2ccc3c(c2)OCO3)CC1	-32.7	.	-21.6%	-22.1%	-18.5%	8.91µM*
COC(=O)C1=C(C)N(Cc2ccco2)C(=O)C1	18.0	-19.1%	-14.5%	17.8µM*	-4.5%	3.0%
CNc1cc(C)nc(-n2nc(C)cc2C)n1	?	19.2%	.	8.9%	-5.0%	3.6%
COc1ccccc1Oc1ccnc2cc(Cl)ccc12	-39.4	-18.7%	26.5%	-11.4%	2.4%	-0.2%
COc1ccc(NC(=O)N(C2CCCCC2)C2CCN(C(C)C)CC2)c(OC)c1	-9.0	-5.7%	-15.9%	-8.6%	-3.1%	3.55µM*
COc1ccc(OCC(=O)NC(=S)Nc2ccc(S(=O)(=O)Nc3cc(OC)nc(OC)n3)cc2)cc1	?	10.4%	-13.5%	?	-7.2%	6.6%
COc1ccc(/C=C/C(=O)NC(=S)Nc2ccccc2C(=O)NC2CCCCC2)cc1	-11.3	.	i	-27.6%	-11.6%	25.1µM*
CCCCN(CC)CCNC(=O)c1cc2c(=O)[nH]c3ccc(C)cc3c2s1	-64.6*	-26.7%	-20.5%	-2.3%	?	?
CCCN1C(=O)/C(=C/c2cc(C)n(C)c2C)SC1=Nc1ccc(OC)cc1	-2.1	-22.3%	.	-24.3%	?	?
N#Cc1c(-c2ccc3c(c2)OCO3)csc1N	4.9	19.9%	?	2.4%	-28.5%	8.91µM*
COc1cc2c(cc1OC)C(C)N(C(=O)c1cc3n(n1)C(C(F)(F)F)CC(c1ccco1)N3)CC2 (stereo not given)	9.6	-27.5%	?	25.1µM*	?	?
Cc1ccc(-n2c(Cc3cccn3C)nnc2SCC(=O)NCc2ccco2)cc1	-26.7	20.5%	.	39.8µM*	.	19.4%
Nc1c(C(=O)NCc2ccco2)c2nc3ccccc3nc2n1CCc1ccc(F)cc1	-27.5	?	?	?	-24.7%	-17.6%
COc1ccc(C(=O)N/N=C/c2sc3ccccc3c2O)cc1	.	33.7%	?	-23.2%	?	?
CC[C@@H](C)[C@H](C(CC(=O)N1CCCC1[C@@H](OC)[C@H](C)C(=O)N[C@H](Cc1ccccc1)c1nccs1)OC)N(C)C(=O)[C@H](NC(=O)[C@@H](C(C)C)N(C)C)C(C)C (stereo not given in full)	-90.7*	-12.4%	-19.4%	.	?	-39.7%
CCOC(=O)c1c(C)oc2nc(C)nc(N3CCN(c4cccc(C(F)(F)F)c4)CC3)c12	-64.3*	?	-20.9%	31.2%	-25.6%	.
O=C(N/C=N/OCc1ccc(Cl)cc1Cl)NOCc1c(Cl)cccc1Cl	-31.7	?	-7.5%	0.0%	-15.8%	?
SMILES	HCMV antiviral	FMDV antiviral	VACV mCherry inh	Sm TGR inh	Vaccinia Venus	HCV inh
O=c1cc(-c2ccccc2)[nH]n1-c1ccc([N+](=O)[O-])cc1	-95.0*	?	.	3.1%	.	-13.9%
CCN1CCN(CC(=O)Nc2ccc(C(C)=O)cc2)CC1	-9.3	0.0%	-4.8%	?	-14.8%	13.5%
C/C(=N\NC(=S)NCc1ccccc1)c1ccc(Cl)s1	?	50.4%	-19.3%	4.0%	-18.5%	11.2µM*
COc1cccc2c1OC[C@@H](CO)[C@H]2N(C)C(=O)Nc1ccc(Cl)cc1Cl	-61.6*	-2.1%	i	-28.1%	-17.9%	?
C/C(=N\NC(=S)NCc1ccccc1)c1ccc(C)o1	-106.8*	25.6%	?	-12.3%	-24.8%	?
CCOc1nc2c(c(-c3cccs3)c1C#N)Cc1ccccc1-2	21.2	-21.5%	i	16.1%	-13.1%	-3.0%
FC(F)(F)Oc1ccccc1C(c1nnnn1Cc1ccccc1)N1CCN(C/C=C/c2ccccc2)CC1 (stereo not given)	-24.3	-11.3%	8.7%	.	-6.8%	.
CC(=O)NC(Cc1ccccc1)c1ccc2c(c1)OCCCO2 (stereo not given)	19.1	31.1%	-10.6%	3.0%	-2.2%	-13.3%
Cc1nc(C)c(C(=O)NNS(=O)(=O)c2ccc3ccccc3c2)s1	-73.0*	-26.5%	?	2.4%	-3.2%	12.6µM*
O=c1[nH]c2ccccc2n1C1CCN(C(c2cccs2)c2nnnn2Cc2ccccc2)CC1 (stereo not given)	-95.9*	-4.8%	-6.9%	.	?	.
CCOC(=O)c1[nH]c(C)c(CCC(=O)Nc2ccc(Br)c(C)c2)c1C	-18.9	-12.2%	-3.2%	-13.5%	-10.9%	.
CN1CCN(c2nnc(-c3ccc(F)cc3)c3ccccc23)CC1	47.2	-3.0%	?	2.5%	-10.9%	-24.5%

Screening data: PubChem BioAssay, National Center for Advancing Translational Sciences (NCATS)
